The list is not random: actives were taken first. Their share in the collection is about 9.2%.
Rab9 prom act – activators of Rab9 promoter. Huh7 Rab9 promoter-luciferase reporter, luminescence, 24 h. Potency, µM (series often up to 9.22 µM), for inactives: top-dose activation, negative = inhibition, usual class: activators. 320,000 compounds, 2.8% hits. AID 485297; note: % of control where 0% means no effect; nearly all actives have a fitted effect of over 60% in size
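Cell-based reporter: Huh7 stable for Rab9 promoter-driven luciferase, plated in reduced-serum medium with 10% FBS at 1500 cells/well, compound-treated 24 h at 37 °C, luminescence read after 10 min reagent.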
FLuc modulator – firefly luciferase modulation, counter-screen for miR-21 project. purified FLuc, Km substrates, luminescence inhibition. P08659. 360,000 compounds, 6.9% hits. Potency, µM (top dose mostly 57.5 µM), for inactives: at the top dose activity change, negative = inhibition, hits mostly inhibitors;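 note: plate controls were vehicle for no effect and reference inhibitor for full effect; nearly all actives have a fitted effect of over 55% in size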
Target sequence (P08659 whole entry, looked up): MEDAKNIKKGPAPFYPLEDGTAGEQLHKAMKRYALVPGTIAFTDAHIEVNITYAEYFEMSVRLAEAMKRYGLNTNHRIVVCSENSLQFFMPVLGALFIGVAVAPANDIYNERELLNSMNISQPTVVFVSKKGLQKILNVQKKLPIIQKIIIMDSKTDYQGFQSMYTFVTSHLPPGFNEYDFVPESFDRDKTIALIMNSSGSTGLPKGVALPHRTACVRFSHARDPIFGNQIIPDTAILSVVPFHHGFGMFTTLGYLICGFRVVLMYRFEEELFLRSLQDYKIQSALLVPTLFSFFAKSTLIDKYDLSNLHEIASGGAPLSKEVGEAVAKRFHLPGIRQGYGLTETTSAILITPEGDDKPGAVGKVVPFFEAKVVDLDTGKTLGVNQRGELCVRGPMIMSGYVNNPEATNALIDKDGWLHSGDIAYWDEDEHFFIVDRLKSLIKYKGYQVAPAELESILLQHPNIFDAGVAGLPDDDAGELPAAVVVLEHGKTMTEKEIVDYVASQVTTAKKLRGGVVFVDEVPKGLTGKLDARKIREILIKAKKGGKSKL
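Purified P. pyralis luciferase, 10 nM final, with Km-level 10 uM D-luciferin and 10 uM ATP in 50 mM Tris acetate pH 7.5, 10 mM Mg acetate, 0.01% Tween-20, 0.05% BSA; 6-point qHTS titration about 60 µM downward; luminescence read.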
NPC1 promoter act – activators of NPC1 promoter. Huh7 NPC1 promoter luciferase reporter, 24 h. Potency, µM (doses to about 9.22 µM), for the others: top-dose activation, hits mostly activators. 320,000 compounds, 2.4% hits; note: % of control where 0% means no effect; nearly all actives have a fitted effect of over 60% in size
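Quantitative HTS used a cell-based reporter: Huh7 cells stably bearing the NPC1 promoter upstream of luciferase were treated with compounds for 24 h, and promoter activation was read as luminescence.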
ELG1 repair inh – blocks ELG1-dependent DNA repair in HEK293T cells | HEK293T ELG1-luciferase reporter, luminescence, 16 h; DNA damage induced by 5-fluorouridine | Potency, µM (series often up to 46.1 µM), inactives show at the highest dose activity change, negative = inhibition, usual class: inhibitors | 330,000 compounds, 2.3% hits; note: % is set by controls: 0 for no effect and ±100 for the full control effect; nearly all actives have a fitted effect of over 55% in size
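Quantitative HTS, concentration-response format. 2,000 cells/well co-treated with 5-fluorouridine and compound, 16 hr in 5% CO2 at 37 °C; ONE-Glo luminescence read after 30 min.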
ELG1 genotoxic – genotoxicity induction in ELG1-luciferase HEK293T cells | HEK293T ELG1-luciferase reporter, luminescence, 16 h | Potency, µM (series often up to 46 µM), for the others: at the top dose activity change, positive = activation, actives largely listed as activators | 330,000 compounds, 1.3% hits; note: % of control where 0% means no effect; nearly all actives have a fitted effect of over 60% in size
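16 hr compound incubation (37 °C, 5% CO2) of HEK293T cells carrying luciferase-tagged ELG1; luciferase then measured by ONE-Glo luminescence after 30 min at RT.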
SMN2 splice enh – enhancers of SMN2 splice variant expression; HEK293 SMN2-luciferase splicing reporter, luminescence, 30-36 h; Potency, µM (top dose mostly 46.1 µM), without a hit: at the top dose activity change, positive = activation, most hits filed as activators; 210,000 compounds, 2.8% hits; note: % of control where 0% means no effect; nearly all actives have a fitted effect of over 55% in size
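HEK293 cells carry an SMN2 […]–luciferase reporter in which exon 7 inclusion puts luciferase in frame. Cells were plated 10-12 h before compound addition, then incubated 30-36 h at 37C. ONE-Glo luminescence was read; sodium butyrate at 4.5 mM final served as control.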
Active calls of the source: *; ? = inconclusive; nt = not tested or not shown; [ ] = dose if it differs, or a comment. Calls come from the whole dose curve; as a rule, active = well fitted curve in the direction sought with a large enough effect; inconclusive = small, poorly fitted or top-dose-only effect, or another doubt; inactive = no such curve, though single readings can be large; an effect the other way counts as inactive or inconclusive. Potency is the fitted concentration of half-maximal effect.

SMILES	Rab9 prom act	FLuc modulator	NPC1 promoter act	ELG1 repair inh	ELG1 genotoxic	SMN2 splice enh
CCCNC(=O)C(Cc1ccccc1)NS(=O)(=O)c1ccc2c(c1)c(=O)n(C)c(=O)n2C (stereo not given)	1%	-3%	1%	5%	-3%	9%
Cc1cc(C)cc(Oc2ccc(N)cc2)c1	-1%	-8%	1%	26%	22%	13µM*
COc1ccc(N(CC(=O)N2CCN(c3ccc(Cl)cc3)CC2)S(=O)(=O)c2c(C)n[nH]c2C)cc1	-4%	-1%	-7%	?	-6%	-45%
CC(=O)c1sc(-c2ccccn2)nc1C	-5%	3%	-10%	?	8%	nt
CCCc1c(OCCCOc2ccc(OCC(=O)O)cc2)ccc(C(C)=O)c1O	-3%[46.1 µM]	1%	7%[46.1 µM]	8%	-8%	-12%
O=c1[nH]nc(-c2ccc(F)cc2)cc1-c1ccccc1	1%	1%	2%	0%	6%	nt
CC(=O)c1ccc(N2CCN(C(=O)CCCn3c(=O)[nH]c4ccc(Br)cc4c3=O)CC2)cc1	-3%	2%	-6%	18µM*	-14%	-73%
Cc1cc(C(F)(F)Cl)n2ncc(-c3ccccn3)c2n1	-2%	-4%	6%	-1%	6%	nt
Cc1cccc(C2Nc3ccccc3C(=O)N2CCc2ccccc2)n1 (stereo not given)	15%	?	2%	18%	0%	?
Cc1ccc(S(=O)(=O)n2ccc3c(OCCOCCNCc4ccc(F)cc4)cccc32)cc1	-6%	-1%	0%	?	?	nt
CCC1CSC(Nc2ccc(C(=O)/C=C/c3ccc(OC)c(OC)c3)cc2)=N1 (stereo not given)	-19%	24µM*	-15%	21µM*	-17%	-59%
COC(=O)Cn1ccc2cc(S(=O)(=O)N3CCCCC3)ccc21	-6%	2%	0%	6%	-2%	-8%
O=C(Nc1ccc(F)cc1)c1nc2c(nnn2Cc2cccc3ccccc23)c(=O)[nH]1	0%	27µM*	-4%	-5%	-1%	nt
CCc1cccc(NC(=O)c2sc3nc4n(c(=O)c3c2C)CCC4)c1	2.8µM*	17µM*	2µM*	?	?	nt
O=C(Nc1ccc2oc(=O)ccc2c1)c1cc2ccccc2o1	1.6µM*	7.6µM*	2.5µM*	?	?	3.5µM*
CCOc1ccc(Nc2nc(N)nc(CSC(=S)N3CCN(c4ccccc4)CC3)n2)cc1	0%	-10%	2%	10µM*	-12%	nt
Cc1ccc(C(=O)Nc2ccc3c(c2)OCO3)cc1	0.56µM*	1.3µM*	0.63µM*	?	0.46µM*	7.9µM*
Cc1ccc(S(=O)(=O)Nc2ccc3c(c2)n(C)c(=O)n3C)cc1	7%	3%	-4%	?	?	nt
O=C1N(Cc2cccnc2)C[C@@H]2C[C@@H](c3ccc4nsnc4c3)N3CCC[C@@]123	-2%	0%	-4%	5%	2%	nt
COc1cc(C(=O)N2CCN(S(=O)(=O)c3ccc(C)cc3C)CC2)ccc1OCC(=O)N1CCOCC1	0%	3%	4%	2.3µM*	2%	nt
CC(=O)Nc1ccc(C)cc1-c1nc2ccccc2n(Cc2cccc(Br)c2)c1=O	nt	-2%	nt	nt	nt	nt
O=C(O)CN(CC(=O)O)CC(=O)O	nt	nt	nt	nt	nt	6%
CC(CC(=O)Nc1nc2ccccc2[nH]1)c1ccccc1 (stereo not given)	4µM*	12µM*	4.5µM*	?	?	?
